Reference: PubChem BioAssay (EPA / NIEHS)
Several values for one entry are separate records, joined by “and”; a condition that tells them apart may be missing. Equal values may be shown once. Some structures have more than one record in an assay (separate samples or runs), and their calls can disagree. Activity calls are given as the source filed them. Rule for the calls: active = hit-call score of the fitted dose curve at least 0.9, where 1 is the maximum; inactive = score below 0.9.

Legend:
[1] = ATG_E_Box_CIS: Attagene CIS-FACTORIAL HepG2 Assay for human Enhancer Box (E-box) (AID 2282936); conditions: HepG2 E-box cis-reporter transcription, actives raise or lower the signal
Outline: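 Measured 24 h post-dosing in HepG2 cells transfected with multiple cis-regulated reporter units, signal being reporter mRNA induction detected by fluorescent RT-PCR with capillary electrophoresis; gain or loss fitted against DMSO.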

[2] = ATG_M_61_CIS: Attagene CIS-FACTORIAL HepG2 Assay for M61 Transcription Factor (Internal Marker) (AID 2282937); conditions: HepG2 Attagene CIS-FACTORIAL M61 internal marker reporter; actives raise or lower the signal
Outline: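 HepG2 cells transiently transfected with cis-element-driven multiple reporter transcription units, dosed for 24 h. Reporter mRNA measured by RT-PCR, 6-FAM primer-extension labelling, HpaI digestion and capillary electrophoresis; bidirectional fit versus DMSO baseline.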

[3] = ATG_EGR_CIS: Attagene CIS-FACTORIAL HepG2 Assay for human Early Growth Response 1 (EGR1) (AID 2282938); conditions: HepG2 Attagene CIS-FACTORIAL EGR reporter mRNA; actives raise or lower the signal
Outline: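 HepG2 cells transiently transfected with cis-promoter-driven multiplexed reporter transcription units; reporter mRNA measured 24 h after compound dosing by RT-PCR, 6-FAM primer extension, HpaI digestion and capillary electrophoresis. Bidirectional fit versus DMSO baseline.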

[4] = ATG_ERE_CIS: Attagene CIS-FACTORIAL HepG2 Assay for Estrogen Response Element (ERE) (AID 2282940); conditions: HepG2 ERE cis-reporter, Attagene RNA transcript; actives raise or lower the signal
Outline: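 Fluorescence of capillary-separated, FAM-labelled reporter cDNA fragments indicates reporter mRNA levels in HepG2 cells exposed to chemicals for 24 h. Transient transfection with cis-regulated units; data fitted in both directions against DMSO.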

[5] = ATG_Ets_CIS: Attagene CIS-FACTORIAL HepG2 Assay for human Erythroblast Transformation Specific (ETS) (AID 2282941); conditions: HepG2 ETS cis-reporter transcription, actives raise or lower the signal
Outline: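 Multiplexed reporter transcript profiling: HepG2, 24 h treatment, total RNA to cDNA, PCR, 6-FAM labelling, HpaI cut, capillary electrophoresis. Gain- or loss-of-signal fitted against DMSO.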

[6] = target: Hepatocyte nuclear factor 3-beta (Homo sapiens) (UniProt Q9Y261); assay: ATG_FoxA2_CIS: Attagene CIS-FACTORIAL HepG2 Assay for human Forkhead box A2 (FOXA2) (AID 2282942); conditions: HepG2 cis-reporter transcription factor activity, 24 h; actives raise or lower the signal
Outline: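 HepG2 cells transiently transfected with multiple cis-regulated reporter transcription units, dosed for 24 h. Reporter mRNA measured by RT-PCR, 6-FAM labelling, HpaI digestion and capillary electrophoresis; bidirectional fitting against DMSO baseline.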

[7] = ATG_FoxO_CIS: Attagene CIS-FACTORIAL HepG2 Assay for human Forkhead box O (FoxO) (AID 2282943); conditions: HepG2 Attagene cis-reporter, FoxO element, mRNA; actives raise or lower the signal
Outline: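 HepG2 cells transiently transfected with cis-promoter-driven multiple reporter transcription units; 24 h after chemical dosing, reporter mRNA quantified by RT-PCR, fluorescent primer extension, HpaI digestion and capillary electrophoresis. Bidirectional fitting versus DMSO baseline.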

[8] = ATG_GATA_CIS: Attagene CIS-FACTORIAL HepG2 Assay for human GATA Binding Protein (AID 2282944); conditions: HepG2 GATA cis-element reporter, Attagene multiplex mRNA; actives raise or lower the signal
Outline: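 After transfecting HepG2 cells with multiple cis-regulated reporter units, chemicals are dosed for 24 h; isolated RNA undergoes RT-PCR and fluorescent labeling before capillary electrophoresis, with activity expressed against DMSO.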

[9] = ATG_GLI_CIS: Attagene CIS-FACTORIAL HepG2 Assay for human Zinc Finger Protein GLI1 (AID 2282945); conditions: HepG2, Attagene cis-factorial reporter mRNA, GLI element; actives raise or lower the signal
Outline: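 HepG2 cells transiently transfected with cis-promoter multiplexed reporter units report endogenous transcription factor activity. After 24 h chemical exposure, reporter mRNA was quantified by RT-PCR, 6-FAM labelling, HpaI digestion and capillary electrophoresis, with bidirectional fitting against DMSO.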

[10] = ATG_M_19_CIS: Attagene CIS-FACTORIAL HepG2 Assay for M19 Transcription Factor (Internal Marker) (AID 2282939); conditions: HepG2 Attagene CIS-FACTORIAL M19 internal marker reporter; actives raise or lower the signal
Outline: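 Signals come from fluorescence of labelled reporter-specific PCR fragments resolved by capillary electrophoresis, following 24 h treatment of HepG2 cells transfected with cis-promoter reporter units; activity was fitted in both directions relative to DMSO.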

Measured: AC50

Chain of Hepatocyte nuclear factor 3-beta (Homo sapiens) (Q9Y261 whole entry, looked up): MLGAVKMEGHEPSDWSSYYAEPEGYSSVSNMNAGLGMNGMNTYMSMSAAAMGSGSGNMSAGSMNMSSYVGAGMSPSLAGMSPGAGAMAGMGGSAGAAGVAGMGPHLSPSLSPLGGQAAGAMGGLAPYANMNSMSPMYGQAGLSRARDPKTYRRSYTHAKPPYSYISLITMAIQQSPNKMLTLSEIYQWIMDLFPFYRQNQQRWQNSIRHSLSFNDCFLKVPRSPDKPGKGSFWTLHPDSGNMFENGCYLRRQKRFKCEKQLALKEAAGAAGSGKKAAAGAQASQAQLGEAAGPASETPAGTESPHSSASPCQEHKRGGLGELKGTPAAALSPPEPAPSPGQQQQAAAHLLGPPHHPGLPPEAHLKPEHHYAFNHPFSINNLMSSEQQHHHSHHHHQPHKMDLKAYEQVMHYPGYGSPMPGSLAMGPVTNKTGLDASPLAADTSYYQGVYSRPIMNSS

CCCCCCCCn1sccc1=O
active: [3] 18.2 µM | [5] 14.8 µM | [7] 18.3 µM | [8] 18.4 µM | [9] 16.9 µM
inactive: [1] | [2] | [4] | [6]

CCC[CH2][Sn]([Cl])([CH2]CCC)[CH2]CCC
inactive: [2] | [10] | [4] | [5] | [6] | [7] | [8] | [9]
active: [1] 0.627 µM | [3] 0.659 µM

CO[C@@H]1[C@H](OC(=O)NC(=O)CCl)CC[C@]2(CO2)[C@H]1[C@@]1(C)O[C@@H]1CC=C(C)C
inactive: [1] | [2] | [3] | [10] | [4] | [6] | [7] | [8] | [9]
active: [5] 47.8 µM

ClCCOCCCl
inactive: [1] | [2] | [3] | [10] | [5] | [6] | [7] | [9]

Nc1cc(Cl)cc(C(=O)O)c1Cl
inactive: [1] | [2] | [3] | [10] | [5] | [6] | [7] | [9]

ClC1=C(Cl)[C@]2(Cl)[C@H]3[C@H]([C@@H]4C=C[C@H]3C4)[C@@]1(Cl)C2(Cl)Cl
active: [3] 33.4 µM | [4] 16.1 µM
inactive: [1] | [2] | [10] | [5] | [6] | [7] | [8] | [9]

Cn1cc(-c2ccccc2)c(=O)c(-c2cccc(C(F)(F)F)c2)c1
inactive: [2] | [3] | [10] | [4] | [5] | [6] | [7] | [8] | [9]
active: [1] 55 µM

c1ccc(C2CO2)cc1 (configuration not stated)
inactive: [1] | [2] | [3] | [10] | [5] | [6] | [7] | [8] | [9]

COc1cc(C=O)cc2c1[C@H](COC(N)=O)[C@]1(OC(C)=O)ON2C[C@H]2[C@@H]1N2C(C)=O
inactive: [2] | [3] | [9]
active: [1] 0.1 µM | [10] 33.4 µM | [4] 51 µM | [5] 12.4 µM | [6] 62.3 µM | [7] 58.9 µM | [8] 10.8 µM

Cc1ccc(N)cc1
inactive: [1] | [2] | [3] | [10] | [5] | [6] | [7] | [8] | [9]

C[C@]12C=CC3=C4CCC(=O)C=C4CC[C@H]3[C@@H]1CC[C@@H]2O
active: [3] 25.3 µM | [5] 31.8 µM and 30 µM | [7] 30.2 µM
inactive: [1] | [2] | [3] | [5] | [6] | [7] | [8] | [9]

CS(=O)(=O)NC(=O)c1cc(Oc2ccc(C(F)(F)F)cc2Cl)ccc1[N+](=O)[O-]
inactive: [1] | [2] | [3] | [10] | [5] | [6] | [7] | [8] | [9]

Clc1ccc(C(c2ccc(Cl)cc2)C(Cl)Cl)cc1
active: [3] 45.1 µM | [4] 19.3 µM | [5] 53.8 µM | [9] 45.9 µM
inactive: [1] | [2] | [10] | [6] | [7] | [8]

Oc1ccccc1Cl
inactive: [1] | [2] | [3] | [10] | [5] | [6] | [7] | [8] | [9]

CCN(CC)N=O
inactive: [1] | [2] | [3] | [10] | [5] | [6] | [7] | [8] | [9]

CN(C)c1ccccc1
inactive: [1] | [2] | [3] | [10] | [5] | [6] | [7] | [9]

CCC12COCN1COC2
inactive: [1] | [2] | [3] | [4] | [5] | [6] | [7] | [8] | [9]

ClC1=C(Cl)C2(Cl)C3C(Cl)C=CC3C1(Cl)C2(Cl)Cl (configuration not stated)
active: [3] 132 µM | [4] 24.4 µM
inactive: [1] | [2] | [5] | [6] | [7] | [8] | [9]
